Among the data in PubChem BioAssay (NCI) are growth values, retold here.

Common to all, as to assay: NCI-60 one-dose screen, 48 h (100 = growth as untreated, 0 = no growth, -100 = all killed)
Settings in all cases: 10 µM unless noted

For assay [1], the system named is SK-MEL-2 melanoma.
Assay [2] concerns EKVX NSCLC.
The test system of assay [3] is SN12C renal.
The test system of assay [4] is UO-31 renal.
Assay [5] relates to TK-10 renal.
Assay [6] deals with ACHN renal.
For assay [7], the system named is CAKI-1 renal.
Assay [8] concerns A498 renal.
Assay [9] concerns CCRF-CEM leukemia.
For assay [10], the system named is MOLT-4 leukemia.
The test system of assay [11] is SR leukemia.
For assay [12], the system named is RPMI-8226 leukemia.
The subject of assay [13] is OVCAR-8 ovarian.
Assay [14] deals with OVCAR-5 ovarian.
Assay [15] concerns OVCAR-4 ovarian.
Assay [16] concerns SK-OV-3 ovarian.
In assay [17] the test system is IGROV1 ovarian.
Assay [18] relates to OVCAR-3 ovarian.
In assay [19] the test system is HS 578T breast.
Assay [20] concerns NCI/ADR-RES ovarian.

The structures appear in SMILES notation. About 83,000 compounds went through this panel and 20% of them were active in at least one assay; those are over-represented in the sample as a whole.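 96-well plates, one dose, 48 hours. Percent growth reported; active if below 10.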 A number with no mark means an inactive call. The source made the active and inactive calls.

In the case of `N#CC1=C(c2ccco2)Nc2c(c(-c3ccccc3)nn2-c2ccccc2)C12C(=O)Nc1ccc(Br)cc12` (stereo not given), the growth in assay [1] was 87%; in assay [2], 56.2%; in assay [3] it was 5.11% (active); in assay [4], 59.8%; in assay [5], 65.9%; in assay [6], 49.3%. For the same compound, the growth in [7] was 55.9%; in assay [8] it was 124%; in [9] it was 35.5%; in [10], 36.2%; in assay [11], 31.9%; in assay [12], 47.8%. Moreover, the growth in assay [13] was 25%; in [14], 74.9%; in assay [15], 41.6%; in [16], 80%; in assay [17] it was 67%; in assay [18] it was 42.5%. The growth in assay [19] was 6.01% (active); in [20] it was 29.9%.
As for `Oc1cncc(-c2ccc3ncnc(N4CCc5cc(F)c(Cl)cc54)c3c2)c1`, the growth in assay [1] is 66.4%; in assay [2] it was 59.2%; in assay [3], 44.2%; in assay [4] it was 35.7%; in assay [5] it was 78.8%; in assay [6], 46%. Moreover, the growth in [7] is 41.5%; in [8], -1.41% (active); in assay [9], 76.2%; in [10], 57.6%; in [11], 42.5%; in assay [12], 55.2%. Besides, the growth in assay [13] was 37.4%; in [14], 59.8%; in assay [15] it was 40.6%; in assay [16], 54.3%; in [17] it was 5.56% (active); in assay [18], 58%. Further, the growth is 18.1% in assay [19] and 61.9% in assay [20].
For `O=C1CCC(N2C(=O)c3cccc(NCCCCCC(=O)N4CCN(c5ccc6nc7c(nc6c5C(F)(F)F)C(=O)c5ncccc5C7=O)CC4)c3C2=O)C(=O)N1` (stereo not given), the growth in [1] was -74.6% (active); in assay [2] it was -59.6% (active); in assay [3] it was -79.6% (active); in [4], -94.5% (active); in assay [5], -9.44% (active); in assay [6], -70.8% (active). For the same compound, the growth in assay [7] is -78.8% (active); in [8] it was -80.7% (active); in assay [9] it was -23.1% (active); in [10], -25.6% (active); in assay [11], 8.9% (active); in [12] it was -0.232% (active). Besides, the growth in assay [13] is -53.3% (active); in assay [14] it was -90.5% (active); in assay [15], -83.4% (active); in assay [16] it was -66.9% (active); in assay [17], -75.4% (active); in [18], -50.4% (active). In addition, the growth in assay [19] is -11.5% (active); in assay [20], 19.6%.
On to `CCOc1ccccc1[C@H]1C(C(=O)c2ccc(Cl)cc2)C2(N[C@@H]1c1ccccc1)C(=O)Nc1ccc(Br)cc12` (stereo not given in full), for which the growth in [1] was -66.8% (active); in [2], 3.88% (active); in [3], -86.6% (active); in assay [4] it was 5.4% (active); in [5], 27%; in [6], 1.27% (active). For the same compound, the growth in [7] was 7.21% (active); in assay [8] it was -22.5% (active); in [9] it was 4.88% (active); in assay [10], -23.2% (active); in assay [11], -45.6% (active); in assay [12] it was 5.23% (active). The growth in assay [13] is 12.1%; in [14], -20.8% (active); in assay [15], 13.7%; in assay [16] it was 24.4%; in assay [17], 1% (active); in [18], -4.84% (active). For the same compound, the growth was -5.81% (active) in assay [19] and -46.7% (active) in assay [20].
As for `COc1cc(C2CC(c3cc(OC)c(OC)c(OC)c3)=Nc3c(N)nc(N)nc3N2)ccc1Oc1nc(Nc2ccc(F)cc2)nc(N(C)C)n1` (stereo not given), the growth in assay [1] was 82.7%; in [2], 67.5%; in [3], 78.5%; in assay [4], 40.3%; in assay [5], 99.8%; in assay [6], 68.1%. In addition, the growth was 52.3% in assay [7]; 118% in [8]; 26.7% in [9]; 6.97% (active) in assay [10]; -7.88% (active) in [11]; 33.9% in [12]. The growth is 59% in assay [13]; 105% in [14]; 49.2% in [15]; 107% in [16]; 70.8% in [17]; 74.2% in [18]. For the same compound, the growth in [19] was 48.2%; in assay [20] it was 66.4%.
`CCC(=O)c1c2c(c3ccc4c5ccccc5ccc4n13)C(=O)c1ccccc1C2=O`: the growth was 89.2% in [1]; 71.2% in assay [2]; 85.6% in assay [3]; 59.8% in [4]; 122% in [5]; 83.3% in assay [6]. The growth in [7] is 84%; in assay [8], 215%; in assay [9], 100%; in [10] it was 89.6%; in assay [11] it was 71.8%; in assay [12], 95.8%. Also, the growth was 96.1% in assay [13]; 122% in assay [14]; 88.2% in [15]; 105% in assay [16]; 75.6% in [17]; 75.9% in assay [18]. Further, the growth in [19] was 96.7%; in [20], 90.8%.
With `FC(F)(F)c1cc2c(Cl)ncnc2n1CCC1CCOCC1`, the growth in assay [1] was -91.2% (active); in assay [2] it was 77%; in assay [3], 40.7%; in [4] it was -92.9% (active); in assay [5] it was 98.3%; in assay [6], -44.2% (active). In addition, the growth in assay [7] is 80.3%; in assay [8] it was 97.8%; in [9], -14.5% (active); in assay [10] it was -38.4% (active); in [11], -64.3% (active); in assay [12] it was 72.2%. The growth in assay [13] was 18.1%; in [14] it was 102%; in assay [15], -16.5% (active); in [16] it was 50.6%; in assay [17], -90.6% (active); in assay [18], -75.4% (active). Also, the growth is -42.5% (active) in [19] and 69% in [20].
